This passage reports binding signal results from publication PMC13541613, “GHT-SELEX demonstrates unexpectedly high intrinsic sequence specificity and complex DNA binding of many human transcription factors”.

Common to all, as to experiment: HT-SELEX; 20 mM HEPES pH 7, 140 mM KCl, 5 mM NaCl, 1 mM K2HPO4, 2 mM MgSO4, 100 uM EGTA, ZnSO4, 0.1% Tween20; room temperature, 1 h; high values mean tight binding
Holding throughout (conditions): protein: ivt; tags: eGFP (N-terminal); dsDNA, one strand shown

One assay concerns the target ZNF721 full-length (Homo sapiens, UniProt Q8TF20-2 1-923). An outline of the steps:
(§1)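 Tagged transcription factor, expressed in HEK293 lysate or cell-free extract as a full-length protein or DNA-binding-domain fragment, was held on beads. It bound a randomized 40-base DNA library during 1 h at room temperature in low-stringency HEPES/KCl buffer with Tween20. Eluted DNA went through successive PCR cycles and Illumina sequencing of ~3 million 60 bp reads per sample. A higher relative k-mer count in the selected reads denotes tighter binding.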

A further assay has as its target ZNF721 DBD1 (Homo sapiens, UniProt Q8TF20-2 29-461). The gist of the method: as §1
The target of a further assay is ZNF721 DBD2 (Homo sapiens, UniProt Q8TF20-2 395-923). An outline of the steps: as §1
ZNF721 DBD2, sequence (Q8TF20 383-911): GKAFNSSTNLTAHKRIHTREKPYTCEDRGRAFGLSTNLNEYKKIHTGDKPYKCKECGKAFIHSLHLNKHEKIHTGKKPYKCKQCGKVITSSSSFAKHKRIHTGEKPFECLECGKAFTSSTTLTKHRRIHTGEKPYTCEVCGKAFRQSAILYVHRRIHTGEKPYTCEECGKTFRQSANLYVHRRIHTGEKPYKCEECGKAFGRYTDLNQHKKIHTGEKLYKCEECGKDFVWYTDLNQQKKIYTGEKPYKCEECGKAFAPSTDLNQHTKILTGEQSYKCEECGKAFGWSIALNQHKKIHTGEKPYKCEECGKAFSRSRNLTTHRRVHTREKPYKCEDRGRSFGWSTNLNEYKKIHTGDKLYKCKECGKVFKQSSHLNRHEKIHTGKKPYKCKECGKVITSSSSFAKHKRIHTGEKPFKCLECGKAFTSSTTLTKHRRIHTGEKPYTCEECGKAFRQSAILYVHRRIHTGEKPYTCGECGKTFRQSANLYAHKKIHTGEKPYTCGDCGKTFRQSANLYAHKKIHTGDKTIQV

ZNF721 DBD1, sequence (Q8TF20 17-449): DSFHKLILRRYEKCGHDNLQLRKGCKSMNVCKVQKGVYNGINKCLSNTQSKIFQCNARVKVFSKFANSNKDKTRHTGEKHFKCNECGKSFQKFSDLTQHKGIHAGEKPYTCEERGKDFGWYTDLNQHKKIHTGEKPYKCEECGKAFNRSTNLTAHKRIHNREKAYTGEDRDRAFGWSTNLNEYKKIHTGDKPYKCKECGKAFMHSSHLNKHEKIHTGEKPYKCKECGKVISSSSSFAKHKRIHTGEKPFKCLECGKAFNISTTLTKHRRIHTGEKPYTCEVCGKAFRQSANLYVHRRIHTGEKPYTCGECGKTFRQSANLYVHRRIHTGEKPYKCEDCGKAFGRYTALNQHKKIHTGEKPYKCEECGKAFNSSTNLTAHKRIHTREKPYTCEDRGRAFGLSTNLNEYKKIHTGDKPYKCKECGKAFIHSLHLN
ZNF721 full-length, sequence (Q8TF20 other isoform, or with tags, fused parts or gaps): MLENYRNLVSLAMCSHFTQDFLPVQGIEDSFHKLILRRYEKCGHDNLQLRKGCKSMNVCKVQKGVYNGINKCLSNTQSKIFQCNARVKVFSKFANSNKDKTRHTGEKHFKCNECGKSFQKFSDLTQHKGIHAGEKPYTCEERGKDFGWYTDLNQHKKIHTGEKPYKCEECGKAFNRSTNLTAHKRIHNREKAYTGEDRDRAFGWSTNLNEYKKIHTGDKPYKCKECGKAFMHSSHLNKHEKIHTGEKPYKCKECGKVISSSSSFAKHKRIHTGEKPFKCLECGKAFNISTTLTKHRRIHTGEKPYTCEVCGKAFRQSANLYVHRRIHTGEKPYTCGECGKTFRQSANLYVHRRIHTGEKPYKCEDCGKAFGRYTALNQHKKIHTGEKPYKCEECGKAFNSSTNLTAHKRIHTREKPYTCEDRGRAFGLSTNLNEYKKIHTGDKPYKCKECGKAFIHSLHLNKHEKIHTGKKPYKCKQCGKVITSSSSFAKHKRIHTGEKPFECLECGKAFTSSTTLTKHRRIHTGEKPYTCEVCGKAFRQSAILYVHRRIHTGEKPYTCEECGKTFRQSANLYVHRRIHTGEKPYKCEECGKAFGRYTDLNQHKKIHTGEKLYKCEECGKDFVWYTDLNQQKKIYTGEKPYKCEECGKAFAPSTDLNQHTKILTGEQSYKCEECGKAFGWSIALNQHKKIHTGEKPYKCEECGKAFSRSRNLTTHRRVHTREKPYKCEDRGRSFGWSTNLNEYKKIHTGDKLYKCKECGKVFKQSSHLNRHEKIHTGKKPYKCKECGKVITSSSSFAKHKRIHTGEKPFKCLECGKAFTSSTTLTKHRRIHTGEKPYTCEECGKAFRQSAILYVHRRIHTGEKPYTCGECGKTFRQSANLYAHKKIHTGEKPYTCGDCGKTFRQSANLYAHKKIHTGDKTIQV

Regarding CCAACCCCAC, the values for the binding signal with ZNF721 full-length, in the assay with ZNF721 DBD1 and with ZNF721 DBD2 were 0.128 relative 10-mer count, 0.00482 relative 10-mer count and 0.00288 relative 10-mer count, respectively.
For AAAAAGAAGC, in that order: 0.126 relative 10-mer count, 0.0301 relative 10-mer count and 0.0126 relative 10-mer count.
For CCCCCCCGAC, in that order: 0.115 relative 10-mer count, 0.00408 relative 10-mer count and 0.00288 relative 10-mer count.
For CCCGCCTCCC, in that order: 0.183 relative 10-mer count, 0.00954 relative 10-mer count and 0.00156 relative 10-mer count.
On to ACGCCCACCC, for which the binding signal with ZNF721 full-length worked out at 0.129 relative 10-mer count; with ZNF721 DBD1 it was 0.00486 relative 10-mer count; in the assay with ZNF721 DBD2, 0.00587 relative 10-mer count.
The matching figures for CCTCACCCCC: 0.156 relative 10-mer count, 0.00683 relative 10-mer count and 0.0018 relative 10-mer count.
For AAAGCAGCGT, the binding signal in the assay with ZNF721 full-length was found to be 0.371 relative 10-mer count; with ZNF721 DBD1, 0.00115 relative 10-mer count; with ZNF721 DBD2, 0.512 relative 10-mer count.
The matching figures for CACCACCCCC: 0.276 relative 10-mer count, 0.0117 relative 10-mer count and 0.0024 relative 10-mer count.
For CCTCCCCACC, in that order: 0.255 relative 10-mer count, 0.0111 relative 10-mer count and 0.00791 relative 10-mer count.
Turning to AGCAGTACCA, the figures for the binding signal in the assay with ZNF721 full-length, with ZNF721 DBD1 and in the assay with ZNF721 DBD2 were 0.118 relative 10-mer count, 0.0341 relative 10-mer count and 0.0533 relative 10-mer count, respectively.
For ACCCCCGCCC, in that order: 0.173 relative 10-mer count, 0.00619 relative 10-mer count and 0.00348 relative 10-mer count.
The matching figures for CCAACCCCCC: 0.169 relative 10-mer count, 0.0056 relative 10-mer count and 0.00144 relative 10-mer count.
The matching figures for AAAAAAGCAG: 0.862 relative 10-mer count, 0.0227 relative 10-mer count and 0.588 relative 10-mer count.
Turning to GCTTTTTTCC, the figures for the binding signal with ZNF721 full-length, with ZNF721 DBD1 and with ZNF721 DBD2 were 0.267 relative 10-mer count, 0.0895 relative 10-mer count and 0.0308 relative 10-mer count, respectively.
For CACCCCCCGC, in that order: 0.132 relative 10-mer count, 0.00537 relative 10-mer count and 0.00635 relative 10-mer count.
The matching figures for CCATCCCACC: 0.138 relative 10-mer count, 0.00697 relative 10-mer count and 0.00575 relative 10-mer count.
The matching figures for CCCACGACCC: 0.107 relative 10-mer count, 0.00564 relative 10-mer count and 0.0018 relative 10-mer count.
Consider CACCCCACCC, for which the binding signal in the assay with ZNF721 full-length was 0.31 relative 10-mer count; in the assay with ZNF721 DBD1, 0.012 relative 10-mer count; in the assay with ZNF721 DBD2 it was 0.0036 relative 10-mer count.
The matching figures for CAGGGGTGGG: 0.103 relative 10-mer count, 0.00482 relative 10-mer count and 0.00419 relative 10-mer count.
The matching figures for ACCACCACCC: 0.189 relative 10-mer count, 0.00679 relative 10-mer count and 0.00611 relative 10-mer count.
For CACCCAACCC, in that order: 0.123 relative 10-mer count, 0.005 relative 10-mer count and 0.00252 relative 10-mer count.
With CCACCCTACC, the binding signal with ZNF721 full-length came out at 0.115 relative 10-mer count; with ZNF721 DBD1 it was 0.00688 relative 10-mer count; with ZNF721 DBD2, 0.00839 relative 10-mer count.
For CCCCCACCCG, in that order: 0.174 relative 10-mer count, 0.00587 relative 10-mer count and 0.00384 relative 10-mer count.
As to CCCCCACCCC, the values for the binding signal with ZNF721 full-length, in the assay with ZNF721 DBD1 and with ZNF721 DBD2 were 0.44 relative 10-mer count, 0.0205 relative 10-mer count and 0.00276 relative 10-mer count, respectively.
Take ACACTTCATA: the values for the binding signal in the assay with ZNF721 full-length, with ZNF721 DBD1 and with ZNF721 DBD2 were 0.548 relative 10-mer count, 0.649 relative 10-mer count and 0.00144 relative 10-mer count, respectively.
The matching figures for CCCACCCACC: 0.425 relative 10-mer count, 0.0187 relative 10-mer count and 0.00899 relative 10-mer count.
The matching figures for AGTGTCTCCA: 0.147 relative 10-mer count, 0.0423 relative 10-mer count and 0.282 relative 10-mer count.
